Experimental data taken from the antibiotic and cytotoxicity screens of Wong et al. (2023).
Screen size: about 39,000 compounds; about 1,500 (3.8%) were called active. This is one part of a sample in which actives are shown more often than they occur.

Tested on: HSkMC (human skeletal muscle cells)
Experiment: cytotoxicity call (relative viability < 0.9)
Conditions: 10 µM

Row | SMILES | cytotoxicity call
1 | COc1ccc2c3c([nH]c2c1)[C@H](CO)N(C[C@]13CN(CC2CCCCC2)C1)C(=O)Nc1cccc(c1)F | active
2 | C[C@@H]1CN([C@@H](C)CO)C(=O)CCCn2nncc2CO[C@H]1CN(C)C(=O)c1cc(-c2ccccc2)on1 | inactive
3 | C[C@@H]1CN([C@@H](C)CO)C(=O)c2cccc(NC(=O)Nc3ccc(C(F)(F)F)cc3)c2O[C@H]1CN(C)C(=O)Nc1ccc(C(F)(F)F)cc1 | inactive
4 | Cc1noc(C)c1NC(=O)Nc1ccc2c(c1)C(=O)N([C@@H](C)CO)C[C@H](C)[C@@H](CN(C)Cc1ccc(C(F)(F)F)cc1)O2 | inactive
5 | Nc1ncnc2c1ncn2[C@@H]1O[C@H](COP(=O)(O)O)[C@@H](O)[C@H]1O | inactive
6 | COc1ccc(NC(=O)N(C)C[C@@H]2OCCCC[C@H](C)Oc3ccc(NC(=O)NC4CCCCC4)cc3C(=O)N([C@H](C)CO)C[C@@H]2C)cc1 | inactive
7 | C[C@@H]1CN([C@@H](C)CO)C(=O)c2cccc(NC(=O)c3nc4ccccc4s3)c2O[C@@H]1CN(C)Cc1ccc(C(F)(F)F)cc1 | inactive
8 | FC(F)(F)c1ccccc1/N=C1\CCCc2ccccc21 | inactive
9 | C[C@H](CO)N1C[C@H](C)[C@@H](CN(C)C(=O)C2CCCCC2)Oc2cc(C#C[C@@H](C)O)ccc2S1(=O)=O | inactive
10 | COc1ccc(NC(=O)N(C)C[C@@H]2OCCCC[C@H](C)Oc3ccc(NC(=O)CCC(F)(F)F)cc3C(=O)N([C@@H](C)CO)C[C@@H]2C)cc1 | inactive
11 | C=CCN1C(=O)[C@@]2(O[C@@H](CCn3cc([C@H](O)c4ccccc4)nn3)[C@H]([Si](C)(C)c3ccc(OC)cc3)[C@H]2C)c2cc(N3C(=O)c4cccc5cccc3c45)ccc21 | inactive
12 | CC1=Nc2ccccc2NC(C)(C)C1 | inactive
13 | CSc1nc(=O)c(C)n[nH]1 | inactive
14 | C[C@H]1CN([C@@H](C)CO)C(=O)c2cc(NS(=O)(=O)c3ccc(Cl)cc3)ccc2O[C@H]1CN(C)Cc1ccc(Oc2ccccc2)cc1 | active
15 | C[C@H]1CCCCO[C@@H](CN(C)Cc2ccc3c(c2)OCO3)[C@@H](C)CN([C@@H](C)CO)C(=O)c2cc(NC(=O)Nc3cccc4ccccc34)ccc2O1 | active
16 | CNc1cccc(CN)c1 | inactive
17 | C[C@@H]1CCCCO[C@H](CN(C)S(=O)(=O)c2cccs2)[C@H](C)CN([C@@H](C)CO)C(=O)c2cc(NC(=O)Nc3ccccc3)ccc2O1 | inactive
18 | C[C@@H]1CN([C@@H](C)CO)C(=O)c2cccc(NC(=O)Nc3ccc(C(F)(F)F)cc3)c2O[C@@H]1CN(C)Cc1ccc(Oc2ccccc2)cc1 | active
19 | COc1ccc2c3c([nH]c2c1)[C@H](CO)N(C[C@]13CCN(CC1)CC1CCCCC1)C(=O)Nc1cccc(c1)F | active
20 | C[C@@H]1CN([C@@H](C)CO)C(=O)c2cc(NC(=O)Nc3ccc(F)cc3)ccc2O[C@@H]1CN(C)C(=O)Nc1ccc(C(F)(F)F)cc1 | active
21 | C[C@@H]1CCCCO[C@H](CN(C)S(=O)(=O)c2ccc(F)cc2)[C@@H](C)CN([C@@H](C)CO)C(=O)c2cc(NC(=O)Nc3ccc(F)cc3)ccc2O1 | inactive
22 | C[C@@H]1CN([C@H](C)CO)C(=O)c2cccc(NC(=O)Nc3ccc(C(F)(F)F)cc3)c2O[C@H]1CN(C)C(=O)NC1CCCCC1 | inactive
23 | C[C@@H]1CN([C@H](C)CO)C(=O)Cc2cc(NS(=O)(=O)c3cccs3)ccc2O[C@H]1CN(C)S(=O)(=O)c1cn(C)cn1 | inactive
24 | C[C@H](CO)N1C[C@H](C)[C@@H](CN(C)Cc2ccc(C(F)(F)F)cc2)Oc2c(NC(=O)c3nc4ccccc4s3)cccc2C1=O | inactive
25 | C[C@H](CO)N1C[C@H](C)[C@H](CN(C)S(=O)(=O)c2ccc(F)cc2)Oc2ccc(NC(=O)Nc3ccc(C(F)(F)F)cc3)cc2C1=O | active

Row | SMILES | cytotoxicity call
26 | C[C@H](CO)N1C[C@H](C)[C@H](CN(C)Cc2ccc(Oc3ccccc3)cc2)Oc2c(NC(=O)Nc3cccc4ccccc34)cccc2C1=O | inactive
27 | C[C@@H]1CN([C@@H](C)CO)C(=O)Cc2cc(NS(=O)(=O)c3ccc(F)cc3)ccc2O[C@@H]1CN(C)Cc1ccc(-c2ccccc2)cc1 | active
28 | COc1ccc(CN(C)C[C@@H]2Oc3ccc(NC(=O)Nc4cccc5ccccc45)cc3CC(=O)N([C@H](C)CO)C[C@H]2C)cc1 | inactive
29 | O=C(C[C@@H]1C[C@H]2c3cc(NS(=O)(=O)c4ccc(F)cc4)ccc3O[C@H]2[C@H](CO)O1)NCc1ccccn1 | inactive
30 | COCCOC(=O)N1C(=O)[C@@]2(c3cc(C#CCC(C(=O)OC)C(=O)OC)ccc31)[C@H](C(=O)N1CCc3cc(OC)c(OC)cc3C1)[C@H]1C(=O)O[C@H](c3ccccc3)[C@H](c3ccccc3)N1[C@@H]2c1ccccc1OCCO | inactive
31 | C=CCC[C@@H](Cc1ccc(F)cc1)C(=O)OC[C@@H](NC(=O)[C@@H](CC=C)CC(=O)N(CCO)Cc1ccccc1)c1ccccc1 | active
32 | COc1ccc(S(=O)(=O)N(C)C[C@@H]2Oc3ccc(NS(=O)(=O)c4cccs4)cc3C(=O)N([C@@H](C)CO)C[C@H]2C)cc1 | inactive
33 | COc1ccc(S(=O)(=O)Nc2ccc3c(c2)C(=O)N([C@@H](C)CO)C[C@H](C)[C@H](CN(C)C(=O)NC2CCCCC2)OCCCC[C@H](C)O3)cc1 | inactive
34 | C[C@@H]1CN([C@@H](C)CO)C(=O)c2cc(NC(=O)Cc3cn(C)c4ccccc34)ccc2O[C@@H]1CN(C)C(=O)Nc1ccc(C(F)(F)F)cc1 | active
35 | Nc1nc(F)nc2c1ncn2[C@@H]1O[C@H](CO)[C@@H](O)[C@H]1O | active
36 | C[C@@H]1CCCCO[C@@H](CN(C)S(=O)(=O)c2cccs2)[C@H](C)CN([C@@H](C)CO)C(=O)c2cc(NC(=O)Nc3ccc(F)cc3)ccc2O1 | inactive
37 | C[C@@H]1CN([C@H](C)CO)C(=O)c2cccc(NC(=O)Nc3ccccc3)c2O[C@H]1CN(C)Cc1ccc(C(F)(F)F)cc1 | active
38 | CCC(=O)Nc1ccc2c(c1)OC[C@H](C)N(C(=O)CN1CCOCC1)C[C@@H](C)[C@@H](OC)CN(C)C2=O | inactive
39 | C[C@@H]1CCCCO[C@@H](CN(C)Cc2ccc(C(F)(F)F)cc2)[C@H](C)CN([C@H](C)CO)C(=O)c2cc(NS(C)(=O)=O)ccc2O1 | inactive
40 | C[C@@H]1CCCCO[C@@H](CN(C)Cc2ccc(C(=O)Nc3ccccc3N)cc2)[C@@H](C)CN([C@H](C)CO)C(=O)c2cc(NC(=O)Nc3ccc(C(F)(F)F)cc3)ccc2O1 | active
41 | CC(=O)OC1CCC2(C)C(CC(OC(C)=O)C3(C)C2CCC2(C)C(c4ccoc4)OC(=O)C4OC423)C1(C)C (stereo not drawn) [3beta-ACETOXYDEOXODIHYDROGEDUNIN ] | inactive
42 | C[C@H]1CN([C@@H](C)CO)C(=O)c2cc(NC(=O)Nc3cccc4ccccc34)ccc2O[C@@H]1CN(C)S(=O)(=O)c1cccs1 | inactive
43 | C[C@H](CO)N1C[C@H](C)[C@@H](CN(C)C(=O)Nc2cccc(F)c2)Oc2cc(C#CC3(O)CCCC3)ccc2S1(=O)=O | inactive
44 | C[C@@H]1CN([C@@H](C)CO)C(=O)c2cccc(NS(=O)(=O)c3ccc(F)cc3)c2O[C@H]1CN(C)S(=O)(=O)c1cccs1 | inactive
45 | C[C@H](CO)N1C[C@H](C)[C@H](CN(C)Cc2ccc(Cl)c(Cl)c2)Oc2ccc(NS(=O)(=O)c3ccccc3)cc2CC1=O | inactive
46 | CNC(=O)C[C@@H]1CC[C@@H]2[C@H](COC[C@H](O)CN2C(=O)c2ccccn2)O1 | inactive
47 | CCOC(=O)/C=C/C(=O)N1CCC=CC1=O | active
48 | C[C@H](CO)N1C[C@H](C)[C@@H](CN(C)Cc2ccc(F)cc2)Oc2cc(C#CC3CC3)ccc2S1(=O)=O | inactive
49 | COc1ccc(S(=O)(=O)N(C)C[C@@H]2Oc3ccc(NS(=O)(=O)c4ccc(F)cc4)cc3C(=O)N([C@@H](C)CO)C[C@@H]2C)cc1 | inactive
50 | C[C@@H]1CN([C@@H](C)CO)C(=O)c2cc(NC(=O)Nc3ccc(C(F)(F)F)cc3)ccc2O[C@@H]1CN(C)Cc1ccc(Cl)c(Cl)c1 | active

Row | SMILES | cytotoxicity call
51 | C[C@@H]1CCCCO[C@H](CN(C)C(=O)c2ccncc2)[C@H](C)CN([C@H](C)CO)C(=O)c2cc(NS(=O)(=O)c3cn(C)cn3)ccc2O1 | inactive
52 | CCN(CC)[C@H]1CCS(=O)(=O)C1 | inactive
53 | Cc1ccc(S(=O)(=O)Nc2ccc3c(c2)C(=O)N([C@@H](C)CO)C[C@@H](C)[C@H](CN(C)C(=O)Nc2ccc(C(F)(F)F)cc2)O3)cc1 | inactive
54 | Nc1ccc(CCNc2ncnc3c2ncn3[C@@H]2O[C@H](CO)[C@@H](O)[C@H]2O)cc1 | inactive
55 | O=C(C[C@@H]1CC[C@H]2[C@@H](COC[C@H](O)CN2S(=O)(=O)c2ccc(F)cc2)O1)N[C@H]1CCN(Cc2ccccc2)C1 | inactive
56 | COc1ccc(CN(C)C[C@H]2Oc3ccc(NC(=O)CCN4CCOCC4)cc3C(=O)N([C@H](C)CO)C[C@H]2C)cc1 | inactive
57 | C[C@H](CO)N1C[C@H](C)[C@@H](CN(C)Cc2ccc(Oc3ccccc3)cc2)Oc2ccc(NC(=O)Nc3ccccc3)cc2CC1=O | inactive
58 | COC(=O)[C@H](Cc1ccc(-n2cc(-c3cccc(/C=C/C(=O)NO)c3)nn2)cc1)N1CC2=C[C@H]([C@@H](O)Cc3ccccc3)n3c(=O)n(C)c(=O)n3[C@@H]2[C@@H](C2CC2)O1 | inactive
59 | C[C@@H]1CN([C@@H](C)CO)C(=O)c2cc(NC(=O)Nc3ccccc3)ccc2O[C@@H](C)CCCCO[C@H]1CN(C)C(=O)Nc1cccc2ccccc12 | inactive
60 | COc1ccc(NC(=O)Nc2ccc3c(c2)C(=O)N([C@H](C)CO)C[C@@H](C)[C@@H](CN(C)C(=O)NC(C)C)OCCCC[C@H](C)O3)cc1 | inactive
61 | O=C(C[C@@H]1C=C[C@H](NC(=O)c2ccncc2)[C@@H](CO)O1)NCc1ccncn1 | inactive
62 | Cc1ccc(S(=O)(=O)Nc2ccc3c(c2)C(=O)N([C@H](C)CO)C[C@@H](C)[C@@H](CN(C)Cc2ccc(Oc4ccccc4)cc2)O3)cc1 | active
63 | COc1ccc2c3c([nH]c2c1)[C@@H](CO)N(C[C@]13CCN(CC1)Cc1ccccc1F)S(=O)(=O)c1cn(cn1)C | inactive
64 | C[C@H](CO)N1C[C@H](C)[C@@H](CN(C)C(=O)Nc2ccc(F)cc2)OCCCC[C@H](C)Oc2ccc(NC(=O)Nc3cccc4ccccc34)cc2C1=O | inactive
65 | C[C@@H]1CCCCO[C@@H](CN(C)C(=O)Nc2ccccc2)[C@H](C)CN([C@H](C)CO)C(=O)c2cc(NC(=O)Nc3ccccc3)ccc2O1 | inactive
66 | C[C@H](CO)N1C[C@H](C)[C@@H](CN(C)C(=O)Nc2ccc3c(c2)OCO3)OCCCC[C@H](C)Oc2ccc(NC(=O)C3CCCCC3)cc2C1=O | inactive
67 | C[C@H]1CN([C@@H](C)CO)C(=O)Cc2cc(NS(=O)(=O)c3ccc(Cl)cc3)ccc2O[C@H]1CN(C)C(=O)Nc1ccc(C(F)(F)F)cc1 | inactive
68 | COC(CN(C)C(=O)c1cn(C)c2ccc(S(=O)(=O)N3CCOCC3)cc2c1=O)OC | inactive
69 | C[C@@H]1CN([C@H](C)CO)C(=O)CCCn2nncc2CO[C@@H]1CN(C)C(=O)Nc1cccc(Oc2ccccn2)c1 | inactive
70 | C[C@@H]1CN([C@@H](C)CO)C(=O)c2cc(NC(=O)c3ccccc3)ccc2O[C@@H](C)CCCCO[C@H]1CN(C)S(=O)(=O)c1cccs1 | inactive
71 | N#C[C@H]1NCc2cnnn2Cc2ccccc21 | inactive
72 | C[C@@H]1CN([C@H](C)CO)C(=O)c2cccc(NC(=O)Nc3ccc(F)cc3)c2O[C@H]1CN(C)C(=O)Nc1cccc2ccccc12 | inactive
73 | C[C@H]1CN([C@@H](C)CO)C(=O)Cc2cc(NC(=O)Nc3ccccc3)ccc2O[C@H]1CN(C)S(C)(=O)=O | inactive
74 | C[C@@H]1CCCCO[C@H](CN(C)Cc2ccc(C(F)(F)F)cc2)[C@@H](C)CN([C@H](C)CO)C(=O)c2cc(NC(=O)Nc3ccc(C(F)(F)F)cc3)ccc2O1 | inactive
